Broadly, the AC50 is the concentration giving half of the maximal activity seen.

Results filed as inconclusive are left out. Calls of active or inactive are those of the source. The calls were made as follows: active = hit-call score of the fitted dose curve at least 0.9, where 1 is the maximum; inconclusive = response in the unintended direction; inactive = score below 0.9.

This experiment is described as follows: ACEA_ER_80hr: ACEA Biosciences xCELLigence Real-Time Cell Analysis on Estrogen Receptor Agonism for Proliferation (AID 2282667). The settings on record: T47D proliferation, impedance (xCELLigence), 80 h. The procedure, abridged: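 Real-time impedance growth kinetics of human T-47D breast cells read 80 h after dosing, gain-of-signal fitted relative to DMSO. Compounds: 1:4 serial series, top final concentration 100 uM, n = 2.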
Consider `C1CCCNCC1`, for which the compound was called inactive.

Consider `O=C1CCCCCCCCCCCC(=O)OCCO1`, for which the outcome was inactive.

In the case of `C=C(C)C(=O)OCCOCCOC(=O)C(=C)C`, the compound was classed as inactive.

As for `CCC(C)(C)C1CCC(=O)CC1`, the result was inactive.

On to `COc1ccc(C(C)=O)cc1`, for which the AC50 is 26.7 nM (active).

Regarding `C[Si]1(C)N[Si](C)(C)N[Si](C)(C)N1`, the compound was classed as inactive.

As to `CC(C)N1C(=O)c2ccccc2C1=O`, the call was inactive.

Take `CCCCCC#CC(=O)OC`: the call was inactive.

In the case of `CC(C)COC(=O)c1ccccc1`, the result was inactive.

Consider `Cc1cc(O)c(C)c(C)c1O`, for which the result was inactive.

`CCC(C)C1CCCCC1=O` (configuration not stated): the compound was classed as inactive.

On to `S=c1[nH][nH]c(=S)s1`, for which the AC50 was 2680 nM (active).

Take `CCOC(=O)CCCCCCCCC(=O)OCC`: the compound was classed as inactive.

With `CCCCCCCCOS(=O)(=O)O`, the compound was called inactive.

Take `CCCCCC1CCC(=O)O1` (configuration not stated): the outcome was inactive.

In the case of `CC(=O)CCC(=O)O`, the compound was classed as inactive.

Consider `O=S(=O)(O)CCCN1CCOCC1`, for which the compound was classed as inactive.

`CCCCCCCCOC(C)=O`: the compound was called inactive.

For the compound `CC(CO)c1ccccc1` (configuration not stated), the call was inactive.

Consider `CCCO`, for which the call was inactive.

With `CCCCCc1cccc(=O)o1`, the compound was called inactive.

With `Nc1cc([N+](=O)[O-])ccc1C(=O)O`, the compound was called inactive.

For the compound `O=C(O)CS`, the outcome was inactive.

With `O=C(O)c1ccc(C(=O)O)c(C(=O)O)c1`, the call was inactive.

Take `CC(C)N(c1ccccc1)C(C)C`: the result was inactive.

As to `O=C(O)c1cc(C(=O)O)c(C(=O)O)cc1C(=O)O`, the compound was called inactive.

As to `CC1=CC[C@@H](C(C)(C)O)CC1`, the call was inactive.

Consider `COC(=O)c1ccc(C(=O)OC)cc1`, for which the call was inactive.

Regarding `c1ccc(Cc2ccccc2)cc1`, the call was inactive.

As for `CC1=CCC(C(C)(C)O)CC1` (configuration not stated), the outcome was inactive.

For the compound `CN(C)c1ccc(C=O)cc1`, the result was inactive.

`C1=COCCC1`: the compound was called inactive.

The values are drawn from PubChem BioAssay (EPA / NIEHS).
